Experimental data: PubChem BioAssay AID1159580 (chemical genetic matrix, 2015)
Out of some 5,500 compounds screened, about 2,000 (36%) were called active. Not shown: some 18% with an inconclusive outcome. The list shows a part of the results. Unmarked numbers belong to inactive results. Cut-off read from the data, not from the text of the source: active = normalized growth mostly below about 0.91 (no sharp cut-off); inconclusive = no clear call, values can overlap the other calls; inactive = mostly above about 0.92.

Assay: chemical genetic growth profiling, strain panel (AID 1159580);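 note: tested at 20 µM; growth read once vehicle control cultures reached saturation at 30 °C; 1 = growth at the plate median or of vehicle wells; lower values mean less growth of the strain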
Details: S. cerevisiae deletion strains, growth OD
[1] = locus YDL101C, strain DUN1, active compounds read low
[2] = locus YHR030C, strain SLT2, active compounds read low

**Q.** For `CSc1nnc(COc2ccc(C)c3c2CCC3)n1-c1ccccc1`, which normalized growth (locus YAR019C, strain CDC15, active compounds read low) is on record?
**A.** 0.982

**Q.** And the normalized growth (locus YBL105C, strain PKC1, active compounds read low)?
**A.** 0.98

**Q.** And the normalized growth (locus YBR135W, strain CKS1, active compounds read low)?
**A.** 0.986

**Q.** And the normalized growth (locus YBR136W, strain MEC1, active compounds read low)?
**A.** 0.984

**Q.** What about the normalized growth (locus YBR160W, strain CDC28, active compounds read low) of the same molecule?
**A.** 0.984

**Q.** What about the normalized growth (locus YDL017W, strain CDC7, active compounds read low) of the same molecule?
**A.** 0.991

**Q.** And the normalized growth (locus YDL028C, strain MPS1, active compounds read low)?
**A.** 0.991

**Q.** What about the normalized growth [1] of the same molecule?
**A.** 0.974

**Q.** And the normalized growth (locus YDL108W, strain KIN28, active compounds read low)?
**A.** 0.992

**Q.** And the normalized growth (locus YDL132W, strain cdc53, active compounds read low)?
**A.** 0.98

**Q.** What about the normalized growth (locus YDL214C, strain PRR2, active compounds read low) of the same molecule?
**A.** 0.96

**Q.** And the normalized growth (locus YDR052C, strain DBF4, active compounds read low)?
**A.** 0.98

**Q.** What about the normalized growth (locus YDR054C, strain cdc34, active compounds read low) of the same molecule?
**A.** 0.976

**Q.** What about the normalized growth (locus YDR226W, strain ADK1, active compounds read low) of the same molecule?
**A.** 0.977

**Q.** What about the normalized growth (locus YDR477W, strain SNF1, active compounds read low) of the same molecule?
**A.** 0.972

**Q.** And the normalized growth (locus YER123W, strain YCK3, active compounds read low)?
**A.** 0.96

**Q.** And the normalized growth (locus YER133W, strain GLC7, active compounds read low)?
**A.** 0.941

**Q.** What about the normalized growth (locus YFL009W, strain cdc4, active compounds read low) of the same molecule?
**A.** 0.974

**Q.** And the normalized growth (locus YFL029C, strain CAK1, active compounds read low)?
**A.** 0.981

**Q.** What about the normalized growth (locus YFR003C, strain YPI1, active compounds read low) of the same molecule?
**A.** 0.979

**Q.** And the normalized growth (locus YFR019W, strain FAB1, active compounds read low)?
**A.** 0.978

**Q.** What about the normalized growth (locus YFR028C, strain CDC14, active compounds read low) of the same molecule?
**A.** 0.978

**Q.** And the normalized growth (locus YGR040W, strain KSS1, active compounds read low)?
**A.** 0.962

**Q.** What about the normalized growth (locus YGR052W, strain FMP48, active compounds read low) of the same molecule?
**A.** 1.05

**Q.** What about the normalized growth (locus YGR092W, strain DBF2, active compounds read low) of the same molecule?
**A.** 0.948

**Q.** What about the normalized growth [2] of the same molecule?
**A.** 1.1

**Q.** And the normalized growth (locus YHR079C, strain IRE1, active compounds read low)?
**A.** 1.05

**Q.** And the normalized growth (locus YHR082C, strain KSP1, active compounds read low)?
**A.** 1.02

**Q.** What about the normalized growth (locus YHR205W, strain SCH9, active compounds read low) of the same molecule?
**A.** 0.972

**Q.** What about the normalized growth (locus YIL147C, strain SLN1, active compounds read low) of the same molecule?
**A.** 0.987

**Q.** What about the normalized growth (locus YJL095W, strain BCK1, active compounds read low) of the same molecule?
**A.** 1.03

**Q.** And the normalized growth (locus YJL128C, strain PBS2, active compounds read low)?
**A.** 0.931

**Q.** What about the normalized growth (locus YJL157C, strain FAR1, active compounds read low) of the same molecule?
**A.** 0.968

**Q.** And the normalized growth (locus YJR016C, strain ILV3, active compounds read low)?
**A.** 0.988

**Q.** What about the normalized growth (locus YJR066W, strain TOR1 (second series), active compounds read low) of the same molecule?
**A.** 0.934

**Q.** And the normalized growth (locus YJR066W, strain TOR1, active compounds read low)?
**A.** 1.07

**Q.** What about the normalized growth (locus YKL048C, strain ELM1, active compounds read low) of the same molecule?
**A.** 0.964

**Q.** And the normalized growth (locus YKL067W, strain YNK1, active compounds read low)?
**A.** 0.966

**Q.** What about the normalized growth (locus YKL101W, strain HSL1, active compounds read low) of the same molecule?
**A.** 0.964

**Q.** And the normalized growth (locus YKL193C, strain SDS22, active compounds read low)?
**A.** 0.98

**Q.** And the normalized growth (locus YKL203C, strain TOR2, active compounds read low)?
**A.** 1.04

**Q.** What about the normalized growth (locus YLR113W, strain HOG1, active compounds read low) of the same molecule?
**A.** 0.924

**Q.** What about the normalized growth (locus YLR133W, strain CKI1, active compounds read low) of the same molecule?
**A.** 0.979

**Q.** And the normalized growth (locus YLR403W, strain SFP1, active compounds read low)?
**A.** 0.968

**Q.** And the normalized growth (locus YML070W, strain DAK1, active compounds read low)?
**A.** 0.966

**Q.** And the normalized growth (locus YMR001C, strain CDC5, active compounds read low)?
**A.** 0.98

**Q.** And the normalized growth (locus YMR205C, strain PFK2 (second series), active compounds read low)?
**A.** 0.974

**Q.** What about the normalized growth (locus YMR277W, strain FCP1, active compounds read low) of the same molecule?
**A.** 0.98

**Q.** And the normalized growth (locus YNL006W, strain LST8, active compounds read low)?
**A.** 0.98

**Q.** What about the normalized growth (locus YNL020C, strain ARK1, active compounds read low) of the same molecule?
**A.** 0.976

**Q.** What about the normalized growth (locus YNL161W, strain CBK1, active compounds read low) of the same molecule?
**A.** 0.982

**Q.** What about the normalized growth (locus YNL183C, strain NPR1, active compounds read low) of the same molecule?
**A.** 1.05

**Q.** What about the normalized growth (locus YNL207W, strain RIO2, active compounds read low) of the same molecule?
**A.** 0.979

**Q.** What about the normalized growth (locus YNL222W, strain SSU72, active compounds read low) of the same molecule?
**A.** 0.985

**Q.** What about the normalized growth (locus YNL307C, strain MCK1 (second series), active compounds read low) of the same molecule?
**A.** 0.968

**Q.** And the normalized growth (locus YOL078W, strain AVO1, active compounds read low)?
**A.** 0.987

**Q.** And the normalized growth (locus YOL136C, strain PFK27, active compounds read low)?
**A.** 0.963

**Q.** And the normalized growth (locus YOR061W, strain CKA2, active compounds read low)?
**A.** 0.959

**Q.** And the normalized growth (locus YOR119C, strain RIO1, active compounds read low)?
**A.** 0.992

**Q.** And the normalized growth (locus YOR231W, strain MKK1, active compounds read low)?
**A.** 1.02

**Q.** What about the normalized growth (locus YOR329C, strain SCD5, active compounds read low) of the same molecule?
**A.** 0.987

**Q.** And the normalized growth (locus YPL031C, strain PHO85, active compounds read low)?
**A.** 0.961

**Q.** What about the normalized growth (locus YPL153C, strain RAD53, active compounds read low) of the same molecule?
**A.** 0.959

**Q.** What about the normalized growth (locus YPL204W, strain HRR25, active compounds read low) of the same molecule?
**A.** 0.967

**Q.** And the normalized growth (locus YPL209C, strain IPL1, active compounds read low)?
**A.** 0.983

**Q.** And the normalized growth (locus YPL256C, strain CLN2, active compounds read low)?
**A.** 0.995

**Q.** What about the normalized growth (locus YPR025C, strain CCL1, active compounds read low) of the same molecule?
**A.** 0.984

**Q.** What about the normalized growth (locus YPR106W, strain ISR1, active compounds read low) of the same molecule?
**A.** 0.98

**Q.** And the normalized growth (locus YPR111W, strain DBF20, active compounds read low)?
**A.** 0.97

**Q.** And the normalized growth (strain NNK1, active compounds read low)?
**A.** 0.975

**Q.** And the normalized growth (strain TSCII, active compounds read low)?
**A.** 0.974

**Q.** With `C=CCn1c(COc2c(Br)cc(C)c3c2CCC3)n[nH]c1=S` as the molecule, how does the normalized growth (locus YAL013W, strain DEP1, active compounds read low) read?
**A.** 0.968

**Q.** And the normalized growth (locus YBR229C, strain ROT2, active compounds read low)?
**A.** 0.977

**Q.** And the normalized growth (locus YCL061C, strain MRC1, active compounds read low)?
**A.** 0.969

**Q.** And the normalized growth [1]?
**A.** 0.975

**Q.** And the normalized growth (locus YDL134C, strain PPH21, active compounds read low)?
**A.** 0.965

**Q.** What about the normalized growth (locus YDR150W, strain NUM1, active compounds read low) of the same molecule?
**A.** 0.857

**Q.** What about the normalized growth (locus YEL061C, strain CIN8, active compounds read low) of the same molecule?
**A.** 0.896 (active)

**Q.** What about the normalized growth (locus YGR078C, strain PAC10, active compounds read low) of the same molecule?
**A.** 0.978

**Q.** What about the normalized growth [2] of the same molecule?
**A.** 0.544 (active)

**Q.** And the normalized growth (locus YHR087W, strain rtc3, active compounds read low)?
**A.** 1.01

**Q.** What about the normalized growth (locus YJR043C, strain POL32, active compounds read low) of the same molecule?
**A.** 0.98

**Q.** And the normalized growth (locus YJR075W, strain HOC1, active compounds read low)?
**A.** 0.992

**Q.** And the normalized growth (locus YLR039C, strain RIC1, active compounds read low)?
**A.** 0.491 (active)

**Q.** What about the normalized growth (locus YLR058C, strain SHM2 (second series), active compounds read low) of the same molecule?
**A.** 0.991

**Q.** And the normalized growth (locus YLR085C, strain ARP6, active compounds read low)?
**A.** 0.558 (active)

**Q.** And the normalized growth (locus YLR262C, strain YPT6, active compounds read low)?
**A.** 0.571 (active)

**Q.** And the normalized growth (locus YML094W, strain GIM5, active compounds read low)?
**A.** 0.841 (active)

**Q.** And the normalized growth (locus YMR219W, strain ESC1, active compounds read low)?
**A.** 0.988

**Q.** And the normalized growth (locus YMR263W, strain SAP30, active compounds read low)?
**A.** 0.846 (active)

**Q.** And the normalized growth (locus YMR307W, strain GAS1, active compounds read low)?
**A.** 0.324 (active)

**Q.** And the normalized growth (locus YNL153C, strain GIM3, active compounds read low)?
**A.** 0.975

**Q.** And the normalized growth (locus YNL298W, strain CLA4 (second series), active compounds read low)?
**A.** 0.764 (active)

**Q.** What about the normalized growth (locus YNL322C, strain KRE1, active compounds read low) of the same molecule?
**A.** 0.991

**Q.** What about the normalized growth (locus YNR030W, strain Alg12, active compounds read low) of the same molecule?
**A.** 0.874 (active)

**Q.** What about the normalized growth (locus YPL055C, strain LGE1, active compounds read low) of the same molecule?
**A.** 1.08

**Q.** And the normalized growth (locus YPL241C, strain CIN2, active compounds read low)?
**A.** 0.847 (active)

**Q.** And the normalized growth (locus YPR135W, strain CTF4, active compounds read low)?
**A.** 0.612 (active)
